Assay [1] can be described thus: NCI Yeast Anticancer Drug Screen. Data for the rad50 strain (AID 155).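 Note: 0% = growth of vehicle-only cultures of the same strain.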 Particulars: S. cerevisiae rad50 strain growth inhibition, hits give high values. The gist of the method:
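Relative growth inhibition (compound vs vehicle) was measured in yeast with a defined repair-gene alteration.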

The nature of assay [2]: NCI Yeast Anticancer Drug Screen. Data for the mec2-1 strain (AID 157). Particulars: S. cerevisiae mec2-1 strain, hits give high values. The gist of the method: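 Compounds were applied to mec2-1 yeast cells. Their growth was then compared with that of vehicle-treated cultures to give growth inhibition.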
A short description of assay [3]: NCI Yeast Anticancer Drug Screen. Data for the sgs1 mgt1 strain (AID 161).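 Note: 0% = growth of cultures given vehicle only.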 Particulars: S. cerevisiae sgs1 mgt1 strain, hits give high values. The gist of the method:
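Compounds are added to genetically altered yeast, and growth is compared with cultures given vehicle alone to give percent inhibition.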

Assay [4] is described as follows: NCI Yeast Anticancer Drug Screen. Data for the cln2 rad14 strain (AID 165).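 Note: 0% = growth equal to vehicle treated cultures.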 Particulars: S. cerevisiae cln2 rad14 strain, hits give high values. The gist of the method:
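Strain: cln2 rad14 yeast, altered in cell cycle control and DNA damage repair. Read-out: growth inhibition vs vehicle.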

The nature of assay [5]: NCI Yeast Anticancer Drug Screen. Data for the bub3 strain (AID 167). Particulars: S. cerevisiae bub3 mutant strain, hits give high values. The gist of the method: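 Screening used yeast with an engineered genetic alteration affecting cell cycle control. Compound-exposed cultures were compared with vehicle cultures, and reduced growth was taken as inhibition.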
Assay [6] is described as follows: NCI Yeast Anticancer Drug Screen. Data for the mlh1 rad18 strain (AID 175). Particulars: S. cerevisiae mlh1 rad18 strain growth inhibition, hits give high values. A digest of the protocol: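 A repair-deficient yeast strain is exposed to test compound, and growth is scored relative to vehicle-treated controls.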
Where [7] appears, read: at 5.0 µM (retest, dose inferred, filed as 0.5).
Where [8] appears, read: at 50.0 µM (retest, dose inferred, filed as 5.0).

Consider ten compounds from PubChem BioAssay (NCI).

SMILES strings stand for the structures. The panel holds about 79,000 compounds, 15% with a hit somewhere; the sample as a whole holds those more often. A number with no mark means an inactive call. Calls of active or inactive are those of the source. Cut-off read from the data, not from the text of the source: active = growth inhibition above about 70%; inactive = the rest.

Turning to `CN(C)c1ccc(C(c2c(O)c3ccccc3oc2=O)c2c(O)c3ccccc3oc2=O)cc1`, the growth inhibition in assay [1] (setting [7]) is 0%; in assay [1] (setting [8]), 40%; in assay [1] (at 50.0 µM) it was 59.2%; in assay [2] (setting [7]), -8%; in assay [2] (setting [8]) it was 26%; in assay [2] (at 50.0 µM), 65.6%. For the same compound, the growth inhibition is 4% in assay [3] (setting [7]); 42% in assay [3] (setting [8]); 60% in assay [3] (at 50.0 µM); -5% in assay [4] (setting [7]); 13% in assay [4] (setting [8]); 18.5% in assay [4] (at 50.0 µM). The growth inhibition in assay [5] (setting [7]) is -3%; in assay [5] (setting [8]), 16%; in assay [5] (at 50.0 µM), 34.3%; in assay [6] (setting [7]), -3%; in assay [6] (setting [8]), 13%; in assay [6] (at 50.0 µM), 51%.
Take `CN1C(=O)C2(C)SSC1(C)C(=O)N2C`: the growth inhibition in assay [1] (setting [7]) is 45%; in assay [1] (setting [8]), 95% (active); in assay [1] (at 50.0 µM), 97.2% (active); in assay [2] (setting [7]) it was 27%; in assay [2] (setting [8]), 95% (active); in assay [2] (at 50.0 µM), 93.8% (active). Further, the growth inhibition in assay [3] (setting [7]) was 43%; in assay [3] (setting [8]), 96% (active); in assay [3] (at 50.0 µM) it was 97.5% (active); in assay [4] (setting [7]) it was 10%; in assay [4] (setting [8]) it was 85% (active); in assay [4] (at 50.0 µM), 87.7% (active). For the same compound, the growth inhibition in assay [5] (setting [7]) is 17%; in assay [5] (setting [8]), 93% (active); in assay [5] (at 50.0 µM), 95.5% (active); in assay [6] (setting [7]) it was 57%; in assay [6] (setting [8]), 97% (active); in assay [6] (at 50.0 µM), 98.6% (active).
For `CCOP(=S)(OCC)SCc1c(C)c(C)c(CSP(=S)(OCC)OCC)c(C)c1C`, the growth inhibition was 1% in assay [1] (setting [7]); -11% in assay [1] (setting [8]); -4.3% in assay [1] (at 50.0 µM); -4% in assay [2] (setting [7]); -2% in assay [2] (setting [8]); -3.75% in assay [2] (at 50.0 µM). For the same compound, the growth inhibition is -8% in assay [3] (setting [7]); 2% in assay [3] (setting [8]); -12.2% in assay [3] (at 50.0 µM); 1% in assay [4] (setting [7]); -10% in assay [4] (setting [8]); 45% in assay [4] (at 50.0 µM). Further, the growth inhibition was -4% in assay [5] (setting [7]); -4% in assay [5] (setting [8]); -0.65% in assay [5] (at 50.0 µM); 2% in assay [6] (setting [7]); -5% in assay [6] (setting [8]); 8.8% in assay [6] (at 50.0 µM).
For the compound `CN1CCN(c2ccc3nc(-c4ccc5nc(CCCc6ccc(N(CCCl)CCCl)cc6)[nH]c5c4)[nH]c3c2)CC1`, the growth inhibition in assay [1] (setting [7]) was 98% (active); in assay [1] (setting [8]) it was 98% (active); in assay [1] (at 50.0 µM) it was 90.5% (active); in assay [2] (setting [7]), 99% (active); in assay [2] (setting [8]), 99% (active); in assay [2] (at 50.0 µM), 90.8% (active). The growth inhibition in assay [3] (setting [7]) is 100% (active); in assay [3] (setting [8]) it was 99% (active); in assay [3] (at 50.0 µM) it was 92.2% (active); in assay [4] (setting [7]) it was 97% (active); in assay [4] (setting [8]) it was 99% (active); in assay [4] (at 50.0 µM) it was 91% (active). Moreover, the growth inhibition is 99% (active) in assay [5] (setting [7]); 99% (active) in assay [5] (setting [8]); 91.7% (active) in assay [5] (at 50.0 µM); 98% (active) in assay [6] (setting [7]); 98% (active) in assay [6] (setting [8]); 89.5% (active) in assay [6] (at 50.0 µM).
On to `C1CN1[PH+](N1CC1)N1CC1.C1CN1[PH+](N1CC1)N1CC1.[I][Pt][I]`, for which the growth inhibition is 2% in assay [1] (setting [7]); 20% in assay [1] (setting [8]); 66.5% in assay [1] (at 50.0 µM); 0% in assay [2] (setting [7]); 20% in assay [2] (setting [8]); 14.8% in assay [2] (at 50.0 µM). The growth inhibition in assay [3] (setting [7]) is 2%; in assay [3] (setting [8]), 30%; in assay [3] (at 50.0 µM) it was 59.8%; in assay [4] (setting [7]) it was 1%; in assay [4] (setting [8]) it was 14%; in assay [4] (at 50.0 µM), 21.8%. For the same compound, the growth inhibition in assay [5] (setting [7]) was 2%; in assay [5] (setting [8]), 21%; in assay [5] (at 50.0 µM), 22.7%; in assay [6] (setting [7]), 5%; in assay [6] (setting [8]) it was 44%; in assay [6] (at 50.0 µM), 73.8% (active).
Take `CC(C)(C)OOC(=O)/C=C\C(=O)OOC(C)(C)C`: the growth inhibition is 1% in assay [1] (setting [7]); -1% in assay [1] (setting [8]); 5.05% in assay [1] (at 50.0 µM); -2% in assay [2] (setting [7]); -1% in assay [2] (setting [8]); -15.1% in assay [2] (at 50.0 µM). Besides, the growth inhibition in assay [3] (setting [7]) is 0%; in assay [3] (setting [8]), 0%; in assay [3] (at 50.0 µM) it was 8.55%; in assay [4] (setting [7]), 1%; in assay [4] (setting [8]), -8%; in assay [4] (at 50.0 µM), 75.3% (active). In addition, the growth inhibition was 2% in assay [5] (setting [7]); 0% in assay [5] (setting [8]); 9.7% in assay [5] (at 50.0 µM); 1% in assay [6] (setting [7]); 0% in assay [6] (setting [8]); -12.7% in assay [6] (at 50.0 µM).
Consider `CC(=O)[C-](I)C(C)=O.CC(=O)[C-](I)C(C)=O.CC(=O)[C-](I)C(C)=O.[Ru+3]`, for which the growth inhibition in assay [1] (setting [7]) was -6%; in assay [1] (setting [8]), 90% (active); in assay [1] (at 50.0 µM) it was 48.2%; in assay [2] (setting [7]), 14%; in assay [2] (setting [8]), 95% (active); in assay [2] (at 50.0 µM) it was 90.5% (active). Also, the growth inhibition in assay [3] (setting [7]) is 5%; in assay [3] (setting [8]) it was 89% (active); in assay [3] (at 50.0 µM), 35.8%; in assay [4] (setting [7]) it was 26%; in assay [4] (setting [8]) it was 85% (active); in assay [4] (at 50.0 µM) it was 7.45%. The growth inhibition in assay [5] (setting [7]) is 18%; in assay [5] (setting [8]), 90% (active); in assay [5] (at 50.0 µM), -1.95%; in assay [6] (setting [7]), 32%; in assay [6] (setting [8]) it was 96% (active); in assay [6] (at 50.0 µM), 53.5%.
Take `O=C(N/N=C/c1cc(Br)cc(Br)c1[O-])c1ccccc1O.O=C(N/N=C/c1cc(Br)cc(Br)c1[O-])c1ccccc1O.[Mn+2]`: the growth inhibition in assay [1] (setting [7]) was 96% (active); in assay [1] (setting [8]), 94% (active); in assay [1] (at 50.0 µM) it was 97.6% (active); in assay [2] (setting [7]), 98% (active); in assay [2] (setting [8]) it was 96% (active); in assay [2] (at 50.0 µM), 95.7% (active). Moreover, the growth inhibition is 98% (active) in assay [3] (setting [7]); 93% (active) in assay [3] (setting [8]); 93.2% (active) in assay [3] (at 50.0 µM); 93% (active) in assay [4] (setting [7]); 90% (active) in assay [4] (setting [8]); 97.3% (active) in assay [4] (at 50.0 µM). Further, the growth inhibition in assay [5] (setting [7]) was 96% (active); in assay [5] (setting [8]) it was 94% (active); in assay [5] (at 50.0 µM) it was 96% (active); in assay [6] (setting [7]), 96% (active); in assay [6] (setting [8]) it was 94% (active); in assay [6] (at 50.0 µM), 98% (active).
For the compound `N#C[S-].[Ce+3].c1cnc2c(c1)ccc1cccnc12.c1cnc2c(c1)ccc1cccnc12.c1cnc2c(c1)ccc1cccnc12`, the growth inhibition in assay [1] (setting [7]) was 96% (active); in assay [1] (setting [8]) it was 99% (active); in assay [1] (at 50.0 µM) it was 92% (active); in assay [2] (setting [7]), 99% (active); in assay [2] (setting [8]) it was 100% (active); in assay [2] (at 50.0 µM) it was 94.8% (active). In addition, the growth inhibition in assay [3] (setting [7]) is 100% (active); in assay [3] (setting [8]), 100% (active); in assay [3] (at 50.0 µM) it was 91% (active); in assay [4] (setting [7]) it was 94% (active); in assay [4] (setting [8]), 98% (active); in assay [4] (at 50.0 µM), 93.5% (active). In addition, the growth inhibition in assay [5] (setting [7]) is 99% (active); in assay [5] (setting [8]), 99% (active); in assay [5] (at 50.0 µM), 93% (active); in assay [6] (setting [7]), 97% (active); in assay [6] (setting [8]) it was 99% (active); in assay [6] (at 50.0 µM), 92.8% (active).
With `CC[n+]1c(/C=C/c2ccc(N(CCCl)CCCl)cc2)ccc2cc(Br)ccc21`, the growth inhibition in assay [1] (setting [7]) was 97% (active); in assay [1] (setting [8]), 97% (active); in assay [1] (at 50.0 µM) it was 85.5% (active); in assay [2] (setting [7]), 96% (active); in assay [2] (setting [8]) it was 96% (active); in assay [2] (at 50.0 µM) it was 84% (active). Besides, the growth inhibition in assay [3] (setting [7]) is 98% (active); in assay [3] (setting [8]), 98% (active); in assay [3] (at 50.0 µM), 82.9% (active); in assay [4] (setting [7]) it was 90% (active); in assay [4] (setting [8]), 90% (active); in assay [4] (at 50.0 µM), 82% (active). Besides, the growth inhibition was 96% (active) in assay [5] (setting [7]); 96% (active) in assay [5] (setting [8]); 85.2% (active) in assay [5] (at 50.0 µM); 96% (active) in assay [6] (setting [7]); 96% (active) in assay [6] (setting [8]); 82.2% (active) in assay [6] (at 50.0 µM).
